DNA Pol III inh – DNA polymerase III holoenzyme inhibition; reconstituted DNA polymerase III holoenzyme replication, biochemical; Potency, µM (top dose mostly 57.1 µM); hit rate 0.25% among 71,000; AID 603
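Reconstituted *E. coli* holoenzyme (0.35 nM Pol III, 1 nM beta, 154 nM SSB, 2 nM primase) was preincubated with compound for 15 min at RT. Synthesis on 1.4 nM ssM13Gori ran 35 min, then was stopped with PicoGreen/EDTA and read as dsDNA fluorescence.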
BRCT PPI red – inhibitors of human BRCA1 BRCT-phosphoprotein interaction (red fluorophore). hit rate 0.03% among 75,000. P38398. BRCT-phosphopeptide binding, red fluorescence polarization. Potency, µM (series often up to 76.9 µM), usual class: inhibitors
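Rhodamine-labelled pBACH1 10-mer (100 nM) bound to BRCT domain (100 nM) at pH 7.3; compounds incubated 12 min room temperature, polarization read. Free peptide defines full inhibition; unlabelled decapeptide titrated as control.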
ERK AVP inh – inhibitors of vasopressin-stimulated ERK signaling pathway; HEK293-V1b, vasopressin-stimulated pERK AlphaScreen; Potency, µM (titrated, usually from 57.5 µM), hits mostly inhibitors; hit rate 0.99% among 72,000; AID 995; further: nearly all actives have a fitted effect of over 55% in size
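HEK293 cells stably expressing V1b receptor, seeded overnight in 1% FBS, were treated with compounds for 30 min at 37C, then stimulated 5 min with 25 nM vasopressin; phospho-ERK read by AlphaScreen SureFire after lysis.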
ALOX15 inhib – inhibitors of human 15-lipoxygenase (ALOX15); hit rate 1.4% among 74,000; purified 15hLO-1, xylenol orange hydroperoxide absorbance; Potency, µM (titrated, usually from 57.1 µM), actives largely listed as inhibitors; AID 887; further: nearly all actives have a fitted effect of over 55% in size
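40 nM 15hLO-1 + cpd, 15 min RT; start w/ 50 uM AA (final), 6 min RT; stop/detect w/ 200 uM XO + 300 uM Fe(II) in 50 mM H2SO4, 30 min; A573/A405. Buffer 25 mM Hepes pH 7.5, 0.01% Triton X-100. No-enzyme wells as negative control.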
BRCT inh green – inhibitors of human BRCA1 BRCT-phosphoprotein interaction (green fluorophore); Potency, µM (series often up to 76.9 µM), hits mostly inhibitors; BRCA1 BRCT-phosphopeptide binding, green fluorescence polarization; P38398; hit rate 0.05% among 75,000
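Fluorescence polarization: His-tagged BRCT (~35 kDa BRCA1 C-terminus, 250 nM) bound to 100 nM fluorescein-labeled phosphorylated 10-aa BACH1 peptide, pH 7.3 phosphate buffer with DTT and Tween 20. Compounds incubated 12 min at room temperature; inhibition read as lowered polarization.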
TsaE inh – YjeE (TsaE) inhibition, E. coli; purified YjeE enzyme, qHTS inhibition assay; Potency, µM; hit rate 0.05% among 71,000; AID 605
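Fluorescence polarization of a BODIPY Texas Red–ADP probe (2 uM) bound to purified YjeE (10 uM) was read after 15 min room-temperature incubation with compounds. Loss of polarization marks inhibitors; ADP serves as titrated control.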
Numbers stand for hits; 0 = inactive; ? = inconclusive; - = no result shown; ! = not confirmed by another sample; [ ] = another dose, or the depositor's remark. Rows were chosen to be rich in hits. Some 2.4% of all compounds tested hit in one or more screens of this group. The call rests on the fitted dose curve; in most records, active means well fitted curve in the direction sought with a large enough effect; inconclusive means small, poorly fitted or top-dose-only effect, or another doubt; inactive means no such curve, though single readings can be large; an effect the other way counts as inactive or inconclusive.

SMILES	DNA Pol III inh	BRCT PPI red	ERK AVP inh	ALOX15 inhib	BRCT inh green	TsaE inh
c1ccc(-c2oc3ncnc(NCCN4CCOCC4)c3c2-c2ccccc2)cc1	0	0	?	0	0	0
O=c1c(-c2cccc(F)c2)nc2cncnc2n1Cc1ccccc1	0	0	0	0	0	0
Cc1cnc(CNc2ccnc(-c3c(C)noc3C)n2)cn1	0	0	0	0	0	0
CN(Cc1ccco1)c1ncnc2ccc(-c3ccccc3C(F)(F)F)cc12	0	0	?	0	0	0
Cn1c(C(=O)NCCCN2CCCCCC2)cc2c(=O)n(C)c3ccccc3c21	7.9µM	0	0	0	0	0
CC(Sc1ccc2nnc(-c3ccc(F)cc3)n2n1)C(=O)O (centres undefined)	0	0	-	0	0	0
CSCSC1=C(C#N)C(c2ccccc2Cl)C(C(C)=O)=C(C)N1 (centres undefined)	0	0	0	25.1µM	0	0
NCC(=O)N[C@H](CO)C(=O)O	0[11.4 µM]	0[15.4 µM]	0[11.5 µM]	0[11.4 µM]	0[15.4 µM]	0
Cc1ccccc1-c1nccc(NCc2cccs2)n1	0	0	0	0	0	0
CN=c1nc(-c2ccccc2)n(-c2ccccc2)s1	0	0	0	0.794µM	0	0
COc1ccc(OCC2Cc3c(-c4ccccc4)nc4c(c3CO2)CN(CCOc2ccccc2)CC4)cc1 (centres undefined)	-	0[15.4 µM]	0[11.5 µM]	0[11.4 µM]	0[15.4 µM]	-
O=C(COc1ccccc1)N1CCN(c2ncnc3c2cnn3-c2ccccc2)CC1	0	0	25µM	0	0	0
O=C(Nc1nnc(COc2ccc(Cl)cc2)s1)C1CCCO1 (centres undefined)	0	0	0	7.94µM	0	0
Nc1nc(Cl)nc2c1ncn2[C@@H]1O[C@H](CO)[C@@H](O)[C@H]1O	-	0	10µM	0	0	-
CCOC(=O)c1ccc(NC(=O)CCc2nc(-c3cccc(C)c3)no2)cc1	0	0	25µM	0	0	0
O=c1cc(-c2ccccc2)oc2c1ccc1ccccc12	0	0	32µM	0	0	0
CCOC(=O)C1CCN(C(=O)CCCCn2c(=O)[nH]c3ccccc3c2=O)CC1	0	0	0	0	0	0
O=C(c1ccncc1)N1CCC2(CC1)CCN(c1ccccc1)CC2	0	0	0	0	0	0
COc1ccc(OC2C(O)COC2/C=C/C#Cc2ccccc2)cc1 (centres undefined)	-	0[15.4 µM]	0[11.5 µM]	0[11.4 µM]	0[15.4 µM]	-
CC1CCN(CC[S-])CC1.O.O.[Cl][Pt]	0[11.4 µM]	0[15.4 µM]	0[11.5 µM]	?	0[15.4 µM]	0
O=[N+]([O-])c1ccc2c(c1)S(=O)c1ccccc1-2 (centres undefined)	0[11.4 µM]	0[15.4 µM]	0[11.5 µM]	0[11.4 µM]	0[15.4 µM]	0
CCOC(=O)Cn1c(CN2CC(C)OC(C)C2)nc2c1c(=O)n(C)c(=O)n2C (centres undefined)	0	0	-	7.94µM	0	0
COc1cc(C(=O)NCc2ccc3c(c2)OCO3)ccc1OCc1c(C)noc1C	0	0	0	13µM	0	0
N#Cc1nc(Cc2ccccc2)oc1N1CCC(Cc2ccccc2)CC1	0	0	0	0	0	0
Cc1cc(O)c(-c2cc(C(=O)Nc3ccc(S(=O)(=O)N4CCOCC4)cc3)[nH]n2)cc1C	0	0	25µM	?	0	0
SMILES	DNA Pol III inh	BRCT PPI red	ERK AVP inh	ALOX15 inhib	BRCT inh green	TsaE inh
CCc1cc(-c2[nH]ncc2-c2ccc3c(c2)OCO3)c(O)cc1O	0	0	?	25.1µM	0	0
COc1cc(-c2oc3cc(O)ccc3c(=O)c2O)ccc1O	-	0	?	12.6µM	0	-
CCN(CC)CCC[C@H](C)Nc1c2ccc(Cl)cc2nc2ccc(OC)cc12	32µM!	0	0	0	?	0
N#C/C(=C\c1ccc(O)c(O)c1)C(=O)NCCc1ccccc1	0	0	?	6.31µM	0	0
CCOc1cc(C(=O)N2CCOCC2)ccc1OCc1ccccc1	0	0	0	0	0	0
COC(=O)C/C=C/C(C)C(OCc1cccc(-c2ccccc2)c1)C1CCCCC1 (centres undefined)	-	0[15.4 µM]	0[11.5 µM]	0[11.4 µM]	0[15.4 µM]	-
Cc1ccc(-c2nnc3ccc(SC(C)C(=O)O)nn23)cc1 (centres undefined)	0	0	-	10µM	0	0
O=S1(=O)C=C(Sc2nc3cc(Cl)ccc3o2)c2ccccc21	0	0	10µM	0	0	0
CC(/C=C/C=C(C)/C=C/C(=O)O)=C\C=C\C=C(C)\C=C\C=C(C)\C=C\C(=O)O	2.5µM	0	0	?	0	0
C=CCn1c(SCC(=O)c2ccc(O)c(O)c2)nnc1-c1ccccc1OC	0	0	0	?	0	0
c1cncc(-c2nccc(NCc3cccs3)n2)c1	0	0	31.6µM	?	0	0
COc1cccc(Cn2c(=O)c(-c3cn(C)c4ccccc34)nc3cnc(OC)nc32)c1	0	0	0	0	0	0
O=C(Nc1nnc(COc2ccc(Cl)cc2)s1)c1cccs1	0	0	0	15.8µM	0	0
COC(=O)[C@@H]1C[C@H]2CC[C@H](O)C[C@H]2N1Cc1ccc(N2CCOCC2)cc1	-	0	0	-	0	-
O=c1c(-c2ccc3c(c2)OCCO3)coc2cc(O)cc(O)c12	0	0	?	15.8µM	0	0
COc1ccc(-c2nc3cnc(N4CCOCC4)nc3n(-c3ccc(OC)cc3)c2=O)cc1	0	0	0	16µM	0	?
C=Cc1c(C)/c2[n-]/c1=C\c1[n-]c(c(CC)c1C)/C=c1\[n-]c3c(c1C)C(=O)C(C(=O)[O-])C=3c1[n-]c(c(C)c1CCC(=O)[O-])\C=2.[Cu].[Na+].[Na+] (centres undefined)	-	?	0	6.3µM	0[3.08 µM]	-
O=C(Nc1cccnc1)c1cnc2ccccc2n1	0	0	0	0	0	0
S=C([S-])NCCNC(=S)[S-].[Zn+2]	0.4µM	0	0	13µM	0	0
O=C(Nc1nnc(COc2ccc(F)cc2)s1)c1cccs1	0	0	0	0	0	0
CN1CCN(C(=S)c2ccc(N(C)C)cc2)CC1	0	0	0	0	0	0
CC(=O)N1CCC2(CC1)CCN(C(=O)Nc1cccc(F)c1)CC2	0	0	0	0	0	0
CC(=O)c1cccc(NC(=O)Nc2c(C)nn(C)c2C)c1	0	0	0	0	0	0
O=C(O)CCCCCC[C@@H]1C(=O)NC(=O)N1CC[C@@H](O)C1CCCCC1	0	-	-	-	-	0
COc1ccc(-c2coc3cc(O)ccc3c2=O)c(OC)c1O	-	0	0	0	0	-
O=C(O)c1cc(-c2ccco2)nc2ccc(Br)cc12	25µM	0	0	?	0	0
NC(=O)c1cc2ccc(O)cc2oc1=NCc1ccccc1	0	0	0	0	0	0
COc1cc(CN2CCN(c3cccc(Cl)c3)CC2)cc(OC)c1OC	0	0	0	0	0	0
O=C(c1ccccc1)[C@H](Nc1ccc2ccccc2c1)c1ccccc1	0[11.4 µM]	0[15.4 µM]	0[11.5 µM]	0[11.4 µM]	0[15.4 µM]	0

Compound activity: PubChem, National Center for Advancing Translational Sciences (NCATS)
